Compounds with a hit are over-represented: about 7.9% of the library has one in this group of screens.
FMDV inh = High Throughput Screening for Foot and Mouth Disease Virus Antivirals; Potency, µM (top dose mostly 57.9 µM), most hits filed as inhibitors; 410,000 tested, 1.2% active; FMDV antiviral cell-based qHTS; calls by dose curve; tested in HEK293T cells; note: read-out not given here; nearly all actives have a fitted effect of over 45% in size
HCMV antiviral = qHTS Assay for inhibitors of the human cytomegalovirus (HCMV) | AID 1259415, 2018 | 410,000 tested, 4.5% active | HFF cells, HCMV-luciferase reporter, 72 h; hits give low values | activity change, negative = inhibition, % at 57.5 µM; in the data active = activity change below about -60%; inconclusive = no clear call, values can overlap the other calls; inactive = above about -39%
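Luciferase read-out from HCMV-luciferase-infected HFFs (MOI 1 PFU/cell) 72 h post infection at 37C; compounds added after 16 h cell attachment; activity normalized between buffer-only basal and Salinomycin (10uM) inhibitor controls.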
HCV inh = qHTS Assay for Inhibitors of Hepatitis C Virus (HCV). Huh7.5.1 HCVcc-Cre infection, luciferase reporter, 44 h. Potency, µM (doses to about 41.8 µM), actives largely listed as inhibitors. 340,000 tested, 3.4% active; active = well fitted inhibition curve with a large enough effect; inconclusive = small, poorly fitted or top-dose-only effect, or another doubt; inactive = no such curve, though single readings can be large or run the other way
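Seed cells (1,000/well) for 4 h; treat with compound and infect with HCVcc-Cre, moi about 0.5. Incubate 44 h, then detect luciferase activity.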
Marburg entry inh = qHTS for inhibitors of binding or entry into cells for Marburg Virus. 300,000 tested, 1.8% active. Marburg virus pseudotyped entry inhibition, cell reporter. Potency, µM (doses to about 37.8 µM), most hits filed as inhibitors; calls by dose curve; tested in HEK293 cells
LASV entry inh = qHTS for Inhibitors of binding or entry into cells for Lassa Virus | 300,000 tested, 1.2% active | AID 540256, 2011 | Potency, µM (series often up to 37.9 µM), usual class: inhibitors | Lassa virus pseudotype entry inhibition, cell reporter; calls by dose curve; tested in HEK293 cells; note: nearly all actives have a fitted effect of over 50% in size
Numbers stand for hits; i = inactive; ? = inconclusive; nt = no result given; [ ] = another dose, or the depositor's remark.

SMILES	FMDV inh	HCMV antiviral	HCV inh	Marburg entry inh	LASV entry inh
COc1ccc2ccccc2c1/C=N/NC(=O)c1cccc(C)c1	i	i	11µM	nt	nt
CCOc1cc(N2CCOCC2)c(OCC)cc1NC(=O)COc1cccc(CC)c1	i	i	10µM	nt	nt
Cc1nc(NCc2c(F)cccc2F)sc1-c1ccn(CCN2CCOCC2)n1	i	nt	nt	nt	nt
CC(Sc1n[nH]c(-c2cccs2)n1)C(=O)Nc1ccc(C(N)=O)cc1 (centres undefined)	i	i	i	nt	nt
COc1ccc(NC(C)C(=O)N/N=C/c2c(O)ccc3ccccc23)cc1 (centres undefined)	i	i	i	?	?
O=c1c(-c2ccccc2)nc2ccccc2n1C(c1ccccc1)c1nc2ccccc2[nH]1 (centres undefined)	i	i	nt	nt	nt
O=C(C[C@H]1C(=O)N(Cc2ccccc2)C[C@@H]1Cc1ccccc1)Nc1ccccc1	i	i	i	nt	15.8µM
CC1=CC(C)(C)N(S(=O)(=O)c2ccc(C)cc2)c2cc(C)ccc21	nt	-84.7	?	2.59µM	?
CC(=O)c1c(C)n(C2CCCCC2)c2ccc(O)cc12	i	-66.4	10µM	i	i
Cc1ccc(C(=O)N2c3ccccc3N(Cc3ccccc3)C(=O)C2(C)C)cc1	nt	-92.9	11.2µM	?	?
COc1ccc(-c2nc3scc(CCNS(=O)(=O)c4ccc(Oc5ccccc5)cc4)n3n2)cc1OC	i	-72	nt	nt	?
CCC(C)C(=O)O[C@@H]1[C@H](OC(C)=O)c2c(ccc3ccc(=O)oc23)OC1(C)C (some centres undefined)	nt	i	nt	nt	nt
COc1cc2nccc(Oc3ccc(NC(=O)Nc4ccc(F)cc4F)c(F)c3)c2cc1OC	i	nt	nt	nt	nt
O=C(NCCSc1c[nH]c2ccccc12)c1ccccc1Cl	i	i	nt	i	i
Cc1ccc(-c2nc(=O)[nH]c3ccc(Br)cc23)cc1	i	?	i	i	i
CSCCC(c1nnnn1-c1c(C)cccc1C)N1CCN(C/C=C/c2ccccc2)CC1 (centres undefined)	i	i	nt	nt	nt
COc1cccc(C(=O)C2CCCN(Cc3cn(C)nc3-c3ccccc3)C2)c1 (centres undefined)	i	i	i	i	i
O=C1CC(NS(=O)(=O)c2ccc([N+](=O)[O-])cc2)CN1c1ccc(Cl)cc1 (centres undefined)	i	i	i	i	i
O=C(N/N=C\c1c(O)ccc2ccccc12)c1ccc(O)cc1	i	-98	?	nt	nt
CC(C)Oc1ccccc1C1CC(=O)Nc2cc3c(cc21)OCCO3 (centres undefined)	?	-103.0	?	?	?
C=CCn1c(SCC(=O)Nc2sccc2C(N)=O)nc2ccccc2c1=O	?	i	11µM	?	?
COc1cc(CNc2ncnc3c2[nH]c2ccc(C)cc23)cc(OC)c1	?	-65.4	?	nt	nt
COc1cc2ccccc2cc1C(=O)Nc1ccc(CN2CCOCC2)cc1	i	i	6.31µM	i	nt
C#CCOc1c(Br)cc(C2C(C(=O)OC)=C(C)NC3=C2C(=O)c2ccccc23)cc1OCC (centres undefined)	?	-62.8	nt	?	i
COc1ccc(CCNC(=O)Cc2cc3c(cc2[N+](=O)[O-])OCO3)cc1OC	i	i	i	i	i
SMILES	FMDV inh	HCMV antiviral	HCV inh	Marburg entry inh	LASV entry inh
N#Cc1ncc(N=Cc2ccc(N(CCCl)CCCl)cc2)s1	i	i	?	0.794µM	0.708µM
Oc1ccc(Cn2ccnc2)c2cccnc12	i	i	?	?	?
O=C(Nc1cc(C(F)(F)F)ccc1F)C1CCC1	i	i	i	i	i
Cc1cc(CNC(=O)[C@H]2C[C@@H]2[C@H](NP(=O)(c2ccccc2)c2ccccc2)c2ccccc2)nn1C	i	-90.8	i[8.37 µM]	i	i
Cc1ccc2c(c1)nnn2C1CCN(S(=O)(=O)c2cccc(S(=O)(=O)N(C)C)c2)CC1	18µM	i	10µM	?	?
Cn1c(-c2ccccc2)c(/C=N/NC(=O)c2ccc(O)cc2)c2ccccc21	i	i	10µM	nt	nt
Cc1ccc(C(=O)NC2CCCc3c2cnn3-c2ccc(F)cc2F)cn1 (centres undefined)	nt	-86	nt	nt	nt
COc1ccc(N/N=C(/C(N)=O)C2=NC(C)(C)Cc3ccccc32)cc1	i	-92	?	?	?
OCc1ccnc2c(O)cccc12	i	i	?	?	4.11µM
CNCc1c(OCc2ccccc2F)ccc2ccccc12	i	?	8.91µM	?	?
CN1CCN(Cc2ccc(Sc3ccc(Cl)cc3)c([N+](=O)[O-])c2)CC1	i	-71.2	?	?	i
CC1CCN(C(=O)CSCC(=O)Nc2nc(-c3cccs3)cs2)CC1	i	i	i	nt	nt
O=C(Nc1ccc(F)cc1)c1sc(Cl)nc1-c1ccccc1	i	i	i	i	i
COc1ccccc1CNc1cc(CSc2ccc(Cl)cc2)nc(C)n1	39.8µM	i	?	?	i
Cc1cnc(-n2ncc(C(=O)NCCN3CCOCC3)c2C2CC2)nc1-c1cccs1	i	nt	nt	nt	nt
Cc1occc1C(=O)N/N=C/c1c[nH]c2ccccc12	i	i	i	i	i
O=S(=O)(c1ccccc1)c1nc(-c2ccc(F)cc2)oc1NCc1ccccc1	i	i	nt	?	i
CCc1c(C)nc2cc(-c3cc(OC)cc(OC)c3)nn2c1N1CCCC1	nt	?	?	3.66µM	i
COc1ccc(CCNC(=O)CCCCn2c(=O)c3ccccc3n(CC(=O)Nc3ccc(C)cc3C)c2=O)cc1OC	i	i	nt	?	i
CCOc1cc(N2CCOCC2)c(OCC)cc1NC(=O)COc1ncnc2ccccc12	i	i	?	i	i
O=S(=O)(Nc1ccc2c(c1)OCCO2)c1cccs1	nt	-76.7	i	i	i
COc1cccc(CN2C(=O)c3ccccc3Sc3ccc(C(=O)NCc4ccccc4)cc32)c1	i	i	nt	?	i
COc1ccccc1CNc1cccc(C)n1	i	i	nt	nt	nt
CCCNC(=S)N1CCN(c2nc(-c3ccc(C)cc3)cs2)CC1	?	?	12.6µM	?	i
O=C(N/N=C/c1cccnc1)c1ccc(O)cc1	i	i	i	i	?

Bioassay records as filed in PubChem BioAssay.
